# Inconclusive results are not listed. Unmarked numbers belong to inactive results. Active and inactive are the calls of the source. The call rests on the fitted dose curve; in most records, active means well fitted cell-killing curve with a large enough effect; inconclusive means small, poorly fitted or top-dose-only effect, or effect the other way; inactive means no such curve, though single readings can be large or run the other way. *1 amine or outer side, *2 acyl side, *3 side chain or, on linkers, in order; H or OH if unused. Where a SMILES comes first, the peptide text is derived from it. Bridges are numbered along the chain shown (N, C = ends). Roman numbers before positions name the chains, in order. [ ]: non-standard residue; d: D form. Actinocin(9to1) = Cc1c2oc3c(C)ccc(C(=O)[*:1])c3nc-2c(C(=O)[*:2])c(N)c1=O; NMeV = CN[C@H](C(=O)O)C(C)C; Sar = CNCC(=O)O
# Test system: Tov-21-G
# Test: Confirmatory qHTS for gynecologic anti-cancer compounds from libraries of approved drugs and bioactive compounds; further: nearly all actives have a fitted effect of over 55% in size
# Details: gynecologic cancer cell panel viability, ATPlite luminescence, 48 h; series mostly up to 57.7 µM; activity change, negative = viability loss: at the top concentration
# Procedure, shortened: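 ATPlite luminescence read-out of cell viability; IC50 from 11-point 1:3 titrations, 57.5 uM to 0.977 nM, 48 h compound exposure at 37 C, 5% CO2. Cells seeded at 1,000/well 16 h before dosing.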
# On the % scale 0 is the no-effect control and ±100 the full control effect; potency means the concentration at half of the fitted maximal effect.
Structure (SMILES),Potency,"activity change, negative = viability loss [%]"
Cc1cc(Nc2cc(N3CCN(C)CC3)nc(/C=C/c3ccccc3)n2)n[nH]1,1720 nM (active),–
CN(C)C1CCN(C(=O)c2ccc(NC(=O)Nc3nc(N4CCOCC4)nc(N4CCOCC4)n3)cc2)CC1,172 nM (active),–
CN1CCN(Cc2ccc(NC(=O)Nc3ccc(Oc4cc(NC(=O)C5CC5)ncn4)cc3)cc2C(F)(F)F)CC1,432 nM (active),–
CC(Oc1ccc2[nH]nc(/C=C/c3cnn(CCO)c3)c2c1)c1c(Cl)cncc1Cl (stereo unspecified),6110 nM (active),–
COc1cc(N2CCC(N(C)C)CC2)ccc1Nc1ncc(Cl)c(Nc2ccccc2P(C)(C)=O)n1,1720 nM (active),–
CC(C)C[C@H](NC(=O)[C@H](CCc1ccccc1)NC(=O)CN1CCOCC1)C(=O)N[C@@H](Cc1ccccc1)C(=O)N[C@@H](CC(C)C)C(=O)[C@@]1(C)CO1,2170 nM (active),–
c1cc(N[C@@H]2CCNC2)nc(-c2cnc3ccc(-c4cn[nH]c4)cn23)c1,2430 nM (active),–
Nc1ccccc1NC(=O)c1ccc(CNc2nccc(-c3cccnc3)n2)cc1,2430 nM (active),–
Cc1ccc2nc(N)[nH]c(=O)c2c1Sc1ccncc1,–,-31.5
CN(NC(=O)CC(=O)NN(C)C(=S)c1ccccc1)C(=S)c1ccccc1,153 nM (active),–
CCN(CC)CCOc1ccc(/C(=C(\Cl)c2ccccc2)c2ccccc2)cc1,126000 nM (active),–
Cc1c(NC(=O)OCC2COCCN2)cn2ncnc(Nc3ccc4c(cnn4Cc4cccc(F)c4)c3)c12 (stereo unspecified),3060 nM (active),–
CN(C)C/C=C/C(=O)Nc1cc2c(Nc3ccc(F)c(Cl)c3)ncnc2cc1OC1CCOC1 (stereo unspecified),3430 nM (active),–
CCc1nc(C(N)=O)c(Nc2ccc(N3CCC(N4CCN(C)CC4)CC3)c(OC)c2)nc1NC1CCOCC1,2670 nM (active),–
COc1cc2nccc(Oc3ccc(NC(=O)Nc4cc(C)on4)c(Cl)c3)c2cc1OC,19300 nM (active),–
"Cc1c2oc3c(C)ccc(C(=O)N[C@@H]4C(=O)N[C@H](C(C)C)C(=O)N5CCC[C@H]5C(=O)N(C)CC(=O)N(C)[C@@H](C(C)C)C(=O)O[C@@H]4C)c3nc-2c(C(=O)N[C@@H]2C(=O)N[C@H](C(C)C)C(=O)N3CCC[C@H]3C(=O)N(C)CC(=O)N(C)[C@@H](C(C)C)C(=O)O[C@@H]2C)c(N)c1=O (I: T[dV]P[Sar][NMeV] / II: T[dV]P[Sar][NMeV]; ester I:1-I:C, II:1-II:C; linker I:N-II:N via Actinocin(9to1))",685 nM (active),–

Structure (SMILES),Potency,"activity change, negative = viability loss [%]"
Cn1c(=O)c(F)c(Nc2ccc(I)cc2F)c2c(=O)n(CC(O)CO)cnc21 (stereo unspecified),2730 nM (active),–
NC(=O)Nc1cc(-c2cccc(F)c2)sc1C(=O)NC1CCCNC1 (stereo unspecified),3430 nM (active),–
CNc1nc(Nc2ccc(C(=O)N3CCOCC3)cc2OC)ncc1Cl,–,-9.86
CC(=O)OC12COC1CC(O)C1(C)C(=O)C(O)C3=C(C)C(OC(=O)C(O)C(NC(=O)OC(C)(C)C)c4ccccc4)CC(O)(C(OC(=O)c4ccccc4)C21)C3(C)C (stereo unspecified),–,-6.62
CC[C@]1(O)C[C@H]2CN(CCc3c([nH]c4ccccc34)[C@@](C(=O)OC)(c3cc4c(cc3OC)N(C=O)[C@H]3[C@@](O)(C(=O)OC)[C@H](OC(C)=O)[C@]5(CC)C=CCN6CC[C@]43[C@@H]65)C2)C1,611 nM (active),–
Cc1cnc(Nc2cccc(CN3CCOCC3)c2)nc1Nc1cccc(S(=O)(=O)NC(C)(C)C)c1,3060 nM (active),–
COc1cc(Nc2c(C#N)cnc3cc(OCCCN4CCN(C)CC4)c(OC)cc23)c(Cl)cc1Cl,1720 nM (active),–
COc1ccc(OC)c(-c2nnc3ccc(-c4ccc(OC)c(O[C@@H]5CCOC5)c4)nn23)c1,–,-39.4
Cc1ccc(C(N)=O)cc1Nc1nccc(-c2cn(C(C)C)c3cnccc23)n1,9680 nM (active),–
Fc1cc(-c2cccc3ncc(-c4cnn(C5CCNCC5)c4)nc23)cc(F)c1CN1CCOCC1,12200 nM (active),–
COc1ccccc1N1CCN(CC(O)COc2cccc3ccccc23)CC1 (stereo unspecified),–,18.9
Cc1nc(Nc2n[nH]c3c2CN(C(=O)NC(CN(C)C)c2ccccc2)C3(C)C)c2sccc2n1 (stereo unspecified),2430 nM (active),–
Cc1nc(N)ncc1-c1nc(N2CCOCC2)c2sc(C(C)(C)O)cc2n1,1530 nM (active),–
Nc1ncn([C@@H]2O[C@H](CO)[C@@H](O)[C@H]2O)c(=O)n1,19300 nM (active),–
NS(=O)(=O)c1ccc(Nc2nc(OCC3CCCCC3)c3[nH]cnc3n2)cc1,–,-8.8

# From PubChem BioAssay AID1345085 (National Center for Advancing Translational Sciences (NCATS), 2018)
